The values below come from PubChem BioAssay.

By inhibition is commonly meant the drop in the measured response relative to a control, in per cent.

Values joined by “and” are separate entries in the source; they are usually repeats but may differ in a detail not shown here. Identical values can stand only once. Active and inactive are the calls of the source. Rule as the data show it, unless noted: active = inhibition above about 80%; inactive = the rest.

The test system of assay [1] is F380Y. In words: modulators of BK channel variants, profiling panel, selectivity assay, cell-based, U2OS BacMam, thallium flux, beta subunits (AID 1259406;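 active = thallium flux through the channel raised or lowered by more than 3 SD from vehicle-only wells, actives on both sides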;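 also: initial slope of Thallos dye fluorescence rise after thallium is added; log ratio against the mean of 0.3% DMSO vehicle wells on the same plate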). To be noted: at 30 µM.
Assay [2] deals with F380Y/beta1. The description is as above. To be noted: at 30 µM.
A short description of assay [3]: UWB1.289 ovarian carcinoma cell growth inhibition, synergistic combos for chromothripsis tumors, BGB or cisplatin combos (AID 1671456).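 Also: cells exposed to compound for four days; 0% = vehicle DMSO and 100% = killing by high DMSO.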 To be noted: UWB1.289 ovarian carcinoma cells, stronger effect = higher value.
Assay [4] in a line: LFS_MB_2R medulloblastoma cell growth inhibition, synergistic combos for chromothripsis tumors, cisplatin combos (AID 1671457).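 Also: cells exposed to compound for four days before readout.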 To be noted: LFS_MB_2R medulloblastoma cells, stronger effect = higher value.
Assay [5] can be described thus: MDA-MB-436 breast carcinoma cell growth inhibition, synergistic combos for chromothripsis tumors, BGB or cisplatin combos (AID 1671458; call rule not given here;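 also: cells exposed for 96 hours; 0% = vehicle DMSO and 100% = killing by high DMSO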). To be noted: MDA-MB-436 breast carcinoma growth inhibition, drug combinations, stronger effect = higher value.
The nature of assay [6]: UWB1.289_BRCA1 ovarian cancer growth, cell-based, BGB or cisplatin combinations (AID 1671459). To be noted: UWB1.289 BRCA1 ovarian carcinoma, drug combinations, stronger effect = higher value.
A short description of assay [7]: human astrocyte viability loss, single and combined drugs, cytotoxicity control for chromothriptic childhood tumor combination screen, cell-based, BGB or cisplatin IC20 combos (AID 1671460).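 Also: cells exposed to compounds for 96 hours before viability readout; 0% = vehicle and 100% = killing control.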 To be noted: Human astrocytes, drug combinations, stronger effect = higher value.
The nature of assay [8]: growth inhibition of BT084 medulloblastoma cells, cell-based, ICGC_MB145, cisplatin and BGB IC40 combos (AID 1671461).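 Also: cells exposed to drugs for 96 hours; 0% = vehicle DMSO and 100% = high DMSO full killing control.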 To be noted: drug combinations, stronger effect = higher value.
Assay [9] is described as follows: growth inhibition of RCMB18 medulloblastoma cells, cell-based, cisplatin and BGB IC40 combos (AID 1671462).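 Also: cells exposed to compound for four days.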 To be noted: stronger effect = higher value.
Assay [10] in a line: growth inhibition of CRL1545 osteosarcoma cells, cell-based, cisplatin and BGB IC20 combos (AID 1671464).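 Also: cells exposed to compound for 96 hours before readout; 0% = vehicle DMSO and 100% = high DMSO killing control.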 To be noted: stronger effect = higher value.
Where [11] appears, read: measured here: inhibition with BGB combination, at 0.05 µM.
The mark [12] stands for this setting: measured here: inhibition with cisplatin combination, at 0.05 µM.
[13] abbreviates: measured here: combination with cisplatin, at 0.5 µM.
[14] abbreviates: measured here: combination with cisplatin, at 5 µM.
Setting [15] is: measured here: BGB combination, at 0.5 µM.
Setting [16] is: measured here: BGB combination, at 5 µM.
The mark [17] stands for this setting: measured here: cisplatin combination, at 0.5 µM.
The mark [18] stands for this setting: measured here: cisplatin combination, at 5 µM.
[19] abbreviates: BGB combination, concentration series, at 5 µM.
Setting [20] is: cisplatin combination, concentration series, at 5 µM.
Where [21] appears, read: measured here: combo with BGB IC20, at 0.5 µM.
The mark [22] stands for this setting: measured here: combo with cisplatin IC20, at 0.5 µM.
Setting [23] is: cisplatin combination, at 0.5 µM.
Setting [24] is: measured here: BGB IC40 combination 0.05 uM, at 0.05 µM.
Where [25] appears, read: measured here: BGB IC40 combination, at 0.05 µM.
Where [26] appears, read: measured here: with BGB IC20 combination, at 0.5 µM.
The mark [27] stands for this setting: measured here: with cisplatin IC20 combination, at 0.5 µM.

Take `Cc1c(O)cccc1C(=O)N[C@@H](CSc1ccccc1)[C@H](O)CN1C[C@H]2CCCC[C@H]2C[C@H]1C(=O)NC(C)(C)C`: the log fold change Tl+ flux in [1] was 0.0722 (inactive); in [2], 0.0513 (inactive).
On to `CNNCc1ccc(C(=O)NC(C)C)cc1`, for which the inhibition in assay [3] (at 0.5 µM) is 13% (inactive) and 7.15% (inactive); in [3] (setting [11]) it was 3.19% and 1.17%; in assay [3] (setting [12]), 22.9% and 3.56%; in assay [4] (at 0.5 µM) it was 14.1% (inactive) and 0.23% (inactive); in assay [4] (setting [13]), 6.63% and -1.71%; in [4] (setting [14]), 15.9% and -32.2%. Also, the inhibition in assay [5] (at 0.5 µM) is 0.31% (inactive) and -0.08% (inactive); in [5] (setting [15]), 1.37% and 5.96%; in assay [5] (setting [16]) it was -3.48% and 5.4%; in [5] (setting [17]), 0.65% and -2.59%; in [5] (setting [18]), -3.21% and 0.056%; in [6] (setting [19]), -3.07% and 11.5%. Further, the inhibition in assay [6] (at 0.5 µM) is 8.92% (inactive) and 4.36% (inactive); in [6] (setting [20]), 2.73% and 5.28%; in [7] (at 0.5 µM), -1.46% (inactive) and -4.45% (inactive); in assay [7] (setting [21]) it was 4.04% and -5.12%; in assay [7] (setting [22]), -5.05% and -7.38%; in assay [8] (at 0.5 µM), 9.13% (inactive) and -8.81% (inactive). Further, the inhibition in [8] (setting [23]) was -8.59% and 0.014%; in assay [8] (cisplatin combination, at 5 µM), 13.7% and 11%; in assay [8] (setting [24]) it was 8.15% and 2.42%; in [8] (single agent, at 5 µM) it was -0.995% and -8.33%; in assay [9] (at 0.5 µM) it was 5.59% (inactive) and 7.58% (inactive); in [9] (cisplatin combo, at 5 µM), 1.81% and -25.8%. In addition, the inhibition in assay [9] (setting [25]) was -9.15% and -22.9%; in [9] (setting [13]), 38.1% and 9.89%; in assay [9] (single agent, at 5 µM), -25.5% and 7.57%; in assay [10] (at 0.5 µM) it was -9.96% (inactive) and 0.27% (inactive); in [10] (setting [26]), -28.2% and -29.3%; in assay [10] (setting [27]) it was -2.5% and 13.1%. In addition, the inhibition in [10] (single agent, at 0.05 µM) is -6% and -6.52%; in [10] (single agent, at 5 µM), -28.8% and -29%. In addition, the values for the log fold change Tl+ flux in assay [1] and in assay [2] were -0.0305 (inactive) and 0.0168 (inactive), respectively.
Regarding `O=C(O)CCCCCCCC(=O)O`, the inhibition in [3] (at 0.5 µM) was -13.5% (inactive); in assay [3] (setting [11]) it was -19.6%; in assay [3] (setting [12]) it was -0.85%; in assay [4] (at 0.5 µM) it was -13.9% (inactive); in [4] (setting [13]) it was -13.8%; in assay [4] (setting [14]), -48.8%. Besides, the inhibition in [5] (at 0.5 µM) was -29.2% (inactive); in assay [5] (setting [15]), -23.3%; in assay [5] (setting [16]), -29%; in [5] (setting [17]) it was -37.4%; in assay [5] (setting [18]), -23.5%; in assay [6] (setting [19]), -15.5%. The inhibition was -19.3% (inactive) in assay [6] (at 0.5 µM); -16.1% in assay [6] (setting [20]); -11.4% (inactive) in [7] (at 0.5 µM); -13.8% in [7] (setting [21]); -20% in assay [7] (setting [22]); -17.8% (inactive) in assay [8] (at 0.5 µM). Further, the inhibition was -4.5% in assay [8] (setting [23]); -12.5% in [8] (cisplatin combination, at 5 µM); 4.07% in assay [8] (setting [24]); -1.2% in assay [8] (single agent, at 5 µM); -9.8% (inactive) in assay [9] (at 0.5 µM); -40.4% in assay [9] (cisplatin combo, at 5 µM). Further, the inhibition in assay [9] (setting [25]) is -4.46%; in assay [9] (setting [13]), -13.4%; in [9] (single agent, at 5 µM) it was -26.4%; in assay [10] (at 0.5 µM) it was -28.2% (inactive); in assay [10] (setting [26]), -60.3%; in [10] (setting [27]), -14.7%. The inhibition in assay [10] (single agent, at 0.05 µM) was -52%; in [10] (single agent, at 5 µM) it was -52.1%.
`CCn1cc(C(=O)O)c(=O)c2cc3c(cc21)OCO3`: the inhibition was 2.29% (inactive) in assay [3] (at 0.5 µM); -2.14% in assay [3] (setting [11]); -6.63% in [3] (setting [12]); -21.9% (inactive) in [4] (at 0.5 µM); -20.2% in [4] (setting [13]); -21.2% in assay [4] (setting [14]). The inhibition was -14.4% (inactive) in [5] (at 0.5 µM); -16.2% in assay [5] (setting [15]); -18.6% in assay [5] (setting [16]); -20.7% in [5] (setting [17]); -20.6% in [5] (setting [18]); -2.14% in assay [6] (setting [19]). Besides, the inhibition in assay [6] (at 0.5 µM) is 1.91% (inactive); in assay [6] (setting [20]) it was 15.4%; in assay [7] (at 0.5 µM), -0.34% (inactive); in assay [7] (setting [21]) it was 2.16%; in assay [7] (setting [22]), -8.86%; in assay [8] (at 0.5 µM), -9.83% (inactive). The inhibition was 15.9% in assay [8] (setting [23]); -11.8% in assay [8] (cisplatin combination, at 5 µM); 27.5% in assay [8] (setting [24]); -16.8% in assay [8] (single agent, at 5 µM); -3.66% (inactive) in assay [9] (at 0.5 µM); 2.43% in [9] (cisplatin combo, at 5 µM). For the same compound, the inhibition in assay [9] (setting [25]) is -11.1%; in [9] (setting [13]) it was 16.7%; in [9] (single agent, at 5 µM), -9.78%; in assay [10] (at 0.5 µM), -6.67% (inactive); in assay [10] (setting [26]) it was -7.74%; in assay [10] (setting [27]), -6.13%. Besides, the inhibition in assay [10] (single agent, at 0.05 µM) turned out to be 12.4%; in assay [10] (single agent, at 5 µM), 12.2%.
Consider `CC1(C)S[C@@H]2[C@H](N=CN3CCCCCC3)C(=O)N2[C@H]1C(=O)O`, for which the log fold change Tl+ flux was 0.00482 (inactive) in assay [1] and 0.0062 (inactive) in assay [2].
In the case of `Cc1oncc1C(=O)Nc1ccc(C(F)(F)F)cc1`, the inhibition in assay [3] (at 0.5 µM) is 4.13% (inactive); in assay [3] (setting [11]), -13.1%; in assay [3] (setting [12]) it was -27.7%; in assay [4] (at 0.5 µM) it was -14.8% (inactive); in assay [4] (setting [13]), -17.8%; in assay [4] (setting [14]), 30.1%. In addition, the inhibition was 3.93% (inactive) in [5] (at 0.5 µM); 12.3% in assay [5] (setting [15]); 48.9% in assay [5] (setting [16]); -7.42% in assay [5] (setting [17]); 42.4% in assay [5] (setting [18]); 74.1% in assay [6] (setting [19]). Moreover, the inhibition was 6.99% (inactive) in assay [6] (at 0.5 µM); 66.1% in [6] (setting [20]); 23.1% (inactive) in assay [7] (at 0.5 µM); 15.1% in assay [7] (setting [21]); 28.3% in [7] (setting [22]); 5.65% (inactive) in assay [8] (at 0.5 µM). The inhibition in assay [8] (setting [23]) is -5.97%; in assay [8] (cisplatin combination, at 5 µM) it was 60.5%; in assay [8] (setting [24]), 32%; in assay [8] (single agent, at 5 µM), 51.2%; in [9] (at 0.5 µM) it was -7.24% (inactive); in [9] (cisplatin combo, at 5 µM) it was 23.6%. In addition, the inhibition in assay [9] (setting [25]) was -20.4%; in assay [9] (setting [13]), -2.75%; in assay [9] (single agent, at 5 µM), 34.1%; in assay [10] (at 0.5 µM), -17.2% (inactive); in assay [10] (setting [26]), -12.4%; in [10] (setting [27]) it was -21.5%. Also, the inhibition in assay [10] (single agent, at 0.05 µM) is -28.9%; in assay [10] (single agent, at 5 µM), 28.1%.
On to `COc1cc(C)c(Cc2cnc(N)nc2N)cc1OC`, for which the figures for the log fold change Tl+ flux in assay [1] and in [2] were 0.0111 (inactive) and 0.0334 (inactive), respectively.
In the case of `CC(C)(C#N)c1cc(Cn2cncn2)cc(C(C)(C)C#N)c1`, the log fold change Tl+ flux is 0.0287 (inactive) in [1] and 0.000378 (inactive) in [2].
